Results: article PMC5540273 (PLoS ONE, 2017)

These molecules were tested on MAP4K5. Settings: concentration: 1 μM, replicates: in singlicate; n = 1.
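Further: KINOMEscan kinase panel screen.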

Structure (SMILES)	%Inh [%]
Cc1ccc(C(=O)NCC(N)=O)cc1-n1c(C)cc(OCc2ccc(F)cc2F)c(Br)c1=O	0
CCn1cnc2c(N)ncnc21 [GW345098]	0
O=C(NCCNc1ccnc(Nc2ccc(F)cc2)n1)c1cc2ccccc2s1 [GSK1379874]	3
Cc1cccc(-c2nc(-c3ccc(S(C)(=O)=O)cc3)sc2-c2ccncc2)c1	0
Cl.Oc1cccc(Nc2ccnc3cc(-c4ccncc4)ccc23)c1 [GW494601]	20
O=C(NOCC1CC1)c1ccc(F)c(F)c1Nc1ccc(I)cc1Cl	0
N#Cc1ccc(-c2cc(-c3c[nH]nc3-c3ccccn3)ccn2)cc1 [GW693028]	0
Cc1c2ccc(N(C)c3ccnc(Nc4cccc(S(N)(=O)=O)c4)n3)cc2nn1Cc1ccccc1.Cl.Cl [GW787226]	87
CN1c2ccc(CNc3ccc(F)cc3)cc2-c2c(cnn2C)S1(=O)=O	0
CC(=O)Nc1ccc(COc2ccc(Nc3ccnc4cc(-c5ccccn5)ccc34)cc2)cc1.Cl [GW440148]	0
COCCNC(=O)c1ccc(-c2cc(C(=O)NC3CC3)cc(F)c2C)cc1 [GW868318]	6
Cl.Nc1ncnc2occ(-c3ccc(NC(=O)Nc4cc(C(F)(F)F)ccc4F)cc3)c12 [SB-707548]	99.7
N#Cc1c(N2CCOCC2)sc(-c2ccn[nH]2)c1-c1ccc(Cl)cc1	0
COc1cc2ncn(-c3cc(OCc4sccc4Cl)c(C(N)=O)s3)c2cc1OC [GSK448459]	99.1
CNc1ncnc2[nH]ncc12 [SKF-18355]	0
O=C1Cc2cc(Nc3nc(NCc4cccc(S(=O)(=O)C(F)(F)F)c4)ncc3C(F)(F)F)ccc2N1	0
CC(C)Oc1ccc2c(-c3ccnc(Nc4ccc(N5CCN(C)CC5)cc4)n3)cnn2n1 [GW696155]	0

Structure (SMILES)	%Inh [%]
NCC(NC(=O)c1cc(-c2cn[nH]c2)c(-c2ccnc3[nH]ccc23)s1)c1ccccc1.O=C(O)C(F)(F)F.O=C(O)C(F)(F)F (stereo not shown) [GSK1325775]	25
CCc1ccnc(/C=C/c2n[nH]c3cc(Sc4ccccc4C(=O)NC)ccc23)c1	3
COc1ccc(COc2cc(-n3cnc4ccccc43)sc2C(N)=O)cc1 [GSK1024304]	24
O=c1cc(N2CCOCC2)nc2n(Cc3cccc4ccccc34)ccn12 [GSK2333389]	10
Nc1nc(-c2ccc3c(N)n[nH]c3c2)cc(N2CCCC2)n1 [GSK2227430]	0
COc1ccc(S(=O)(=O)NC2CCN(c3cc(C)nc(Nc4cccc(C#N)c4)n3)CC2)cc1.O=C(O)C(F)(F)F [GSK1653539]	0
Fc1ccc(-c2nn3c(OCC(F)(F)F)cccc3c2-c2ccncc2)cc1 [GW514784]	0
Nc1nccc(-c2c(-c3ccc(F)cc3)ncn2C2CCN(CC(F)(F)F)CC2)n1 [SB-236560]	0
NS(=O)(=O)CCc1cccc(Nc2nccc(-c3c(-c4cccc(NC(=O)c5c(F)cccc5F)c4)nn4ccccc34)n2)c1 [GSK336735]	95.8
O=C(NCCNc1ccnc(Nc2ccc(F)cc2)n1)Nc1ccccc1F [GSK1379880]	0
Cc1ccc(NC(=O)c2ccnc(N3CCN(C)CC3)c2)cc1-c1ccc(C(=O)NCC2CC2)cc1 [GW775604]	0
O=c1cc(N2CCOCC2)nc2n(Cc3cccc(Cl)c3Cl)c(C3CC3)nn12 [GSK2358994]	0
c1ccc(-c2cc(-c3c[nH]nc3-c3ccccn3)ccn2)cc1 [GW576604]	0
COc1ccc(CNC(=O)NC2CCN(c3ccnc(Nc4ccc(OC)cc4)n3)C2)cc1 (stereo not shown) [GSK1379727]	0
C[C@@H](Oc1cc(-n2cnc3ccc(NC(=O)NC(C)(C)C)cc32)sc1C(N)=O)c1ccccc1Cl [GSK346294]	0
CN(C1=C(c2ccccc2)C(=O)NC1=O)c1ccccc1 [SB-334860]	9

The molecules below were run on MAPKAPK2. Settings: concentration: 1 μM, replicates: in singlicate; n = 1.

Structure (SMILES)	%Inh [%]
Cc1ccc(C(=O)NCC(N)=O)cc1-n1c(C)cc(OCc2ccc(F)cc2F)c(Br)c1=O	17
CCn1cnc2c(N)ncnc21 [GW345098]	0
NCCNS(=O)(=O)c1ccc(-c2ccnc3[nH]ccc23)cc1 [GSK977617]	0
O=C(NCCNc1ccnc(Nc2ccc(F)cc2)n1)c1cc2ccccc2s1 [GSK1379874]	0
Cc1cccc(-c2nc(-c3ccc(S(C)(=O)=O)cc3)sc2-c2ccncc2)c1	1
Cl.Oc1cccc(Nc2ccnc3cc(-c4ccncc4)ccc23)c1 [GW494601]	0
O=C(NOCC1CC1)c1ccc(F)c(F)c1Nc1ccc(I)cc1Cl	0
N#Cc1ccc(-c2cc(-c3c[nH]nc3-c3ccccn3)ccn2)cc1 [GW693028]	4
Cc1c2ccc(N(C)c3ccnc(Nc4cccc(S(N)(=O)=O)c4)n3)cc2nn1Cc1ccccc1.Cl.Cl [GW787226]	0
CN1c2ccc(CNc3ccc(F)cc3)cc2-c2c(cnn2C)S1(=O)=O	0
CC(=O)Nc1ccc(COc2ccc(Nc3ccnc4cc(-c5ccccn5)ccc34)cc2)cc1.Cl [GW440148]	0
COCCNC(=O)c1ccc(-c2cc(C(=O)NC3CC3)cc(F)c2C)cc1 [GW868318]	8
Cl.Nc1ncnc2occ(-c3ccc(NC(=O)Nc4cc(C(F)(F)F)ccc4F)cc3)c12 [SB-707548]	15
N#Cc1c(N2CCOCC2)sc(-c2ccn[nH]2)c1-c1ccc(Cl)cc1	0
COc1cc2ncn(-c3cc(OCc4sccc4Cl)c(C(N)=O)s3)c2cc1OC [GSK448459]	0
CNc1ncnc2[nH]ncc12 [SKF-18355]	0
O=C1Cc2cc(Nc3nc(NCc4cccc(S(=O)(=O)C(F)(F)F)c4)ncc3C(F)(F)F)ccc2N1	4

Structure (SMILES)	%Inh [%]
CC(C)Oc1ccc2c(-c3ccnc(Nc4ccc(N5CCN(C)CC5)cc4)n3)cnn2n1 [GW696155]	0
NCC(NC(=O)c1cc(-c2cn[nH]c2)c(-c2ccnc3[nH]ccc23)s1)c1ccccc1.O=C(O)C(F)(F)F.O=C(O)C(F)(F)F (stereo not shown) [GSK1325775]	0
CCc1ccnc(/C=C/c2n[nH]c3cc(Sc4ccccc4C(=O)NC)ccc23)c1	0
COc1ccc(COc2cc(-n3cnc4ccccc43)sc2C(N)=O)cc1 [GSK1024304]	0
O=c1cc(N2CCOCC2)nc2n(Cc3cccc4ccccc34)ccn12 [GSK2333389]	3
Nc1nc(-c2ccc3c(N)n[nH]c3c2)cc(N2CCCC2)n1 [GSK2227430]	0
COc1ccc(S(=O)(=O)NC2CCN(c3cc(C)nc(Nc4cccc(C#N)c4)n3)CC2)cc1.O=C(O)C(F)(F)F [GSK1653539]	0
Fc1ccc(-c2nn3c(OCC(F)(F)F)cccc3c2-c2ccncc2)cc1 [GW514784]	0
Nc1nccc(-c2c(-c3ccc(F)cc3)ncn2C2CCN(CC(F)(F)F)CC2)n1 [SB-236560]	0
NS(=O)(=O)CCc1cccc(Nc2nccc(-c3c(-c4cccc(NC(=O)c5c(F)cccc5F)c4)nn4ccccc34)n2)c1 [GSK336735]	23
O=C(NCCNc1ccnc(Nc2ccc(F)cc2)n1)Nc1ccccc1F [GSK1379880]	12
Cc1ccc(NC(=O)c2ccnc(N3CCN(C)CC3)c2)cc1-c1ccc(C(=O)NCC2CC2)cc1 [GW775604]	0
O=c1cc(N2CCOCC2)nc2n(Cc3cccc(Cl)c3Cl)c(C3CC3)nn12 [GSK2358994]	1
c1ccc(-c2cc(-c3c[nH]nc3-c3ccccn3)ccn2)cc1 [GW576604]	6
COc1ccc(CNC(=O)NC2CCN(c3ccnc(Nc4ccc(OC)cc4)n3)C2)cc1 (stereo not shown) [GSK1379727]	20
C[C@@H](Oc1cc(-n2cnc3ccc(NC(=O)NC(C)(C)C)cc32)sc1C(N)=O)c1ccccc1Cl [GSK346294]	12
CN(C1=C(c2ccccc2)C(=O)NC1=O)c1ccccc1 [SB-334860]	8
